# Reference: PubChem BioAssay (NCATS)
# Unmarked numbers belong to inactive results. Results filed as inconclusive are left out. Calls of active or inactive are those of the source. Calls follow the shape of the dose curve; as a rule, active = well fitted curve in the direction sought with a large enough effect; inconclusive = small, poorly fitted or top-dose-only effect, or another doubt; inactive = no such curve, though single readings can be large; an effect the other way counts as inactive or inconclusive.
# Assays:
# [1] = target: Cytochrome P450 3A4 (Homo sapiens) (UniProt P08684); assay: qHTS Assay for Activators of Cytochrome P450 3A4 (AID 885); also: nearly all actives have a fitted effect of over 65% in size
# Cytochrome P450 3A4 (Homo sapiens), sequence (P08684 whole entry, looked up): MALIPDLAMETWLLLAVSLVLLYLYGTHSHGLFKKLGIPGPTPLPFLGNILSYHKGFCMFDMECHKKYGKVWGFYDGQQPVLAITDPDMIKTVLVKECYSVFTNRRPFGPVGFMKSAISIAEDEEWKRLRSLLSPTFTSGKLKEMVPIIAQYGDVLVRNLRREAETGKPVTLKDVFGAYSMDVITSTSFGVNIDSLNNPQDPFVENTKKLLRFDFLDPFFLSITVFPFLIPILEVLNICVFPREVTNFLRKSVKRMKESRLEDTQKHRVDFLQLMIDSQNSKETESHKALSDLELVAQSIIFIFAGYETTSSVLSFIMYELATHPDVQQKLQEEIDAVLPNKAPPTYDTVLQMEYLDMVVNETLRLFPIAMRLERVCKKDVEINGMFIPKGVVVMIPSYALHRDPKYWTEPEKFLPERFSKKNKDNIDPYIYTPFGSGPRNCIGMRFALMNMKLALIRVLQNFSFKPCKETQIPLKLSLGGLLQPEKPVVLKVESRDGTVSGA
# Method in brief: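 Luminescent readout of luciferin formed from 25 uM Luciferin-PPXE (KM level) by 20 nM CYP3A4 in 200 mM KPO4, with 60 min NADPH-driven reaction at room temperature after 10 min compound exposure. Ketoconazole (57 uM) defined 100% inhibition.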
# [2] = target: Cytochrome P450 2C19 (Homo sapiens) (UniProt P33261); assay: qHTS Assay for Inhibitors and Substrates of Cytochrome P450 2C19 (AID 899); also: potency is read from the fitted curve at half-maximal effect; nearly all actives have a fitted effect of over 60% in size
# Cytochrome P450 2C19 (Homo sapiens), sequence (P33261 whole entry, looked up): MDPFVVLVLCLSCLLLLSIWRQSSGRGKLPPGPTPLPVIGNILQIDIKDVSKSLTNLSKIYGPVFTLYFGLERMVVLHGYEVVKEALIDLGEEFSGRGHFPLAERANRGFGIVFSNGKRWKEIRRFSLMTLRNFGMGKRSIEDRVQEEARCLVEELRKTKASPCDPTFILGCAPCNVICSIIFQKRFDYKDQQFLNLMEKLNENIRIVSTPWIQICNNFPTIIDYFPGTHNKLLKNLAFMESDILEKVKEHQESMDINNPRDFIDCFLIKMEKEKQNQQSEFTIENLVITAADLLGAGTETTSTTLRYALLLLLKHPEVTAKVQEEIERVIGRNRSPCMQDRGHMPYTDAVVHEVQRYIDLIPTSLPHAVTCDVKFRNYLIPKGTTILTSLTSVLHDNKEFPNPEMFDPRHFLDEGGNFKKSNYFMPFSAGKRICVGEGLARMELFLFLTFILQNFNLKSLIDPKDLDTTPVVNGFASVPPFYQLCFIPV
# Method in brief: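 Reactions contain 5nM enzyme, 10uM Luciferin-H EGE (KM) and 50mM KPO4; compound preincubates 10 min at 37C, NADPH regeneration starts turnover for 60 min. Luminescence after detection reagent gives activity.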
# [3] = qHTS Assay for Identification of Small Molecule Antagonists for Thrombopoietin (TPO) Signaling Pathway (AID 918); conditions: TPO-dependent cell signaling reporter, antagonist mode; also: potency is read from the fitted curve at half-maximal effect; nearly all actives have a fitted effect of over 60% in size
# Method in brief: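 Antagonist mode at EC50 TPO (26 pM) in IL-3-free medium; murine Ba/F3 cells with human TPO receptor and GPIIb-promoter luciferase, 24 hrs at 37 C before luminescent detection.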
# [4] = target: Alpha-galactosidase (Coffea arabica) (UniProt Q42656); assay: Counterscreen for Glucocerebrosidase Inhibitors: qHTS Assay for Coffee Bean alpha-Galactosidase at pH 4.5 (AID 957); also: series mostly up to about 77 µM
# Alpha-galactosidase (Coffea arabica), sequence (Q42656 whole entry, looked up): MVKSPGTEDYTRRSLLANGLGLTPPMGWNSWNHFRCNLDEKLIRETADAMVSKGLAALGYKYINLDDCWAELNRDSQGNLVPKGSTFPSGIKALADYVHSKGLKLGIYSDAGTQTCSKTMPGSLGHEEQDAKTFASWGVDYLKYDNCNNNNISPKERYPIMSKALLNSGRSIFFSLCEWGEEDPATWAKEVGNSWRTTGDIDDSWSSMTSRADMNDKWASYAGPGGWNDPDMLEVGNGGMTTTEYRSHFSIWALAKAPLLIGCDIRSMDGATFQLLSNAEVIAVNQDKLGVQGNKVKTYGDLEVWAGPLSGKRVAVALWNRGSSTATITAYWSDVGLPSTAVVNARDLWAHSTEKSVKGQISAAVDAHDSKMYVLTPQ
# Method in brief: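 Quantitative HTS of compounds (0.7 nM to 77 uM) against coffee bean alpha-galactosidase at pH 4.5, measuring 4-methylumbelliferone fluorescence released from 80 uM substrate.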
# [5] = qHTS for differential inhibitors of proliferation of Plasmodium falciparum line 7G8 (AID 1815);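 also: potency is read from the fitted curve at half-maximal effect; parasite growth measured after three days of incubation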
# [6] = qHTS for differential inhibitors of proliferation of Plasmodium falciparum line GB4 (AID 1816); conditions: Potency: Plasmodium falciparum GB4 proliferation inhibition;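 also: potency is read from the fitted curve at half-maximal effect; parasite growth measured after 72 h incubation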
# [7] = qHTS for differential inhibitors of proliferation of Plasmodium falciparum line 3D7 (AID 1876); also: potency is read from the fitted curve at half-maximal effect
# [8] = qHTS for differential inhibitors of proliferation of Plasmodium falciparum line Dd2 (AID 1882); conditions: Potency: Plasmodium falciparum Dd2 proliferation inhibition; also: potency is read from the fitted curve at half-maximal effect; nearly all actives have a fitted effect of over 65% in size
# Method in brief: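 RBC culture, 0.3% parasitemia / 2.5% Hct final; cpd added by pin tool in DMSO; 72 h, 37 C, 5% CO2; lysis buffer + SYBR Green I, o/n RT dark; FI 485/535; norm. to artemisinin 0.29 uM and DMSO.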
# [9] = qHTS for differential inhibitors of proliferation of Plasmodium falciparum line W2 (AID 1883); conditions: Potency: Plasmodium falciparum W2 proliferation inhibition;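 also: potency is read from the fitted curve at half-maximal effect; parasites grown with compound for 72 h before lysis and staining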
# [10] = qHTS for differential inhibitors of proliferation of Plasmodium falciparum line HB3 (AID 1886); conditions: Potency: Plasmodium falciparum HB3 proliferation inhibition;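 also: potency is read from the fitted curve at half-maximal effect; parasites grown with compound for 72 h before SYBR Green readout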
# [11] = High Content Imaging Cell-Based qHTS for Inhibitors of the mTORC1 Signaling Pathway in MEF (Tsc2-/-, p53-/-) Cells (AID 2666);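 also: percent of cells scored positive for phospho-rpS6 Ser235/236 immunostaining by imaging; potency is read from the fitted curve at half-maximal effect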
# Method in brief: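 Tsc2-/-, p53-/- MEFs (empty-vector stable) grown in DMEM + 10% FBS were exposed to compounds for 24 hrs at 37 degree Celsius, fixed, and stained with Alexa-488 anti-phospho-rpS6 Ser235/236 plus Hoechst. Imaging gave the percentage of positive cells per well.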
# [12] = High Content Imaging Cell-Based qHTS for Inhibitors of the mTORC1 Signaling Pathway in MEF Cells (AID 2667); also: potency is read from the fitted curve at half-maximal effect
# Method in brief: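 Tsc2-/-, p53-/- MEFs stably re-expressing WT Tsc2, grown in DMEM + 10% FBS, were treated with compounds for 24 hrs at 37 degree Celsius, fixed, and stained with Alexa-488 phospho-rpS6 Ser235/236 antibody plus Hoechst; results given as % positive cells.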
# [13] = Cytometry Cell-Based qHTS for Inhibitors of the mTORC1 Signaling Pathway in MEF cells (AID 2668); also: potency is read from the fitted curve at half-maximal effect
# Method in brief: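 Tsc2-/-, p53-/- MEFs re-expressing WT Tsc2; cpd 24 hrs, 37 degree Celsius; PFA fix, Alexa-488 p-rpS6 (Ser235/236) Ab 2 hrs RT, PI counterstain; Acumen 488nm scan; p-S6/PI ratio → % positive cells; PI count = viability.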
# [14] = Quantitative high throughput screen for delayed death inhibitors of the malarial parasite plastid, 96 hour incubation (AID 488745); also: potency is read from the fitted curve at half-maximal effect; nearly all actives have a fitted effect of over 70% in size
# Method in brief: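 Two-generation (96 h) exposure of luciferase-reporter P. falciparum in erythrocytes, 2% hematocrit, 0.1% parasitemia final, 37 C, 5% CO2, RPMI 1640 with 0.5% Albumax. Growth inhibition scored by reduced luminescence.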
# [15] = target: M-phase phosphoprotein 8 (Homo sapiens) (UniProt Q99549); assay: qHTS Validation Assay for Inhibitors for MPP8 Chromodomain Interactions with Methylated Histone Tails (AID 488949);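 also: 50 nM MPP8 with 50 nM peptide preformed then compounds added for 30 min; AlphaScreen signal from MPP8 chromodomain bound to biotinylated H3K9me3 peptide; top concentration of the series differs between compounds; nearly all actives have a fitted effect of over 55% in size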
# M-phase phosphoprotein 8 (Homo sapiens), sequence (Q99549 whole entry, looked up): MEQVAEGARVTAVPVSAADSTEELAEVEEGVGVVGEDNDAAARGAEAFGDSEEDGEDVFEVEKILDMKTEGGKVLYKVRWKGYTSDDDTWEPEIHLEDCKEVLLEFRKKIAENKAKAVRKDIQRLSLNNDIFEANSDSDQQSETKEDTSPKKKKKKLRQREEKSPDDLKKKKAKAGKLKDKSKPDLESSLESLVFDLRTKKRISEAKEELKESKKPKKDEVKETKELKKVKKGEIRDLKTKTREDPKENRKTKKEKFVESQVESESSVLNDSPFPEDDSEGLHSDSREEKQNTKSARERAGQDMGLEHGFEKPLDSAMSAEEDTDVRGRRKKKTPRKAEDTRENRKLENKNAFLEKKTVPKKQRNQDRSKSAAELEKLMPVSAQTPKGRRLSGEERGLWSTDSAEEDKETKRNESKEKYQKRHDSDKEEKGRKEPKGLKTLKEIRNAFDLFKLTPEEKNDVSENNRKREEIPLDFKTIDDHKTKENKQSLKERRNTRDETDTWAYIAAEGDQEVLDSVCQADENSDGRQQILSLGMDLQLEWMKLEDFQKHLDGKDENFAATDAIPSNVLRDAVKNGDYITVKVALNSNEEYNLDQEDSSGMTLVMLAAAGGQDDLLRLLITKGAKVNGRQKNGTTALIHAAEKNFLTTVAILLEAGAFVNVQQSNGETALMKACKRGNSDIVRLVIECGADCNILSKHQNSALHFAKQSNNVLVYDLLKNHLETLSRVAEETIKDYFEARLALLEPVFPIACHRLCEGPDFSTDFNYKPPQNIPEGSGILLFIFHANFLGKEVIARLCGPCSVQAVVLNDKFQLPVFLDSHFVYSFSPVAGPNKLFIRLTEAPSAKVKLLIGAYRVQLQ
# Method in brief: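 50 nM MPP8 + 50 nM b-H3K9me3 peptide, PBS pH 7.4/0.01% Tween-20, 30 min RT; + cpd 30 min RT; + AlphaScreen donor/Ni-chelate acceptor beads 10 ug/mL final, 30 min dark; luminescence read.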
# [16] = target: Chromobox protein homolog 1 (Homo sapiens) (UniProt P83916); assay: qHTS Validation Assay for Inhibitors of HP1-beta Chromodomain Interactions with Methylated Histone Tails (AID 488953); also: potency is read from the fitted curve at half-maximal effect; nearly all actives have a fitted effect of over 50% in size
# Chromobox protein homolog 1 (Homo sapiens), sequence (P83916 whole entry, looked up): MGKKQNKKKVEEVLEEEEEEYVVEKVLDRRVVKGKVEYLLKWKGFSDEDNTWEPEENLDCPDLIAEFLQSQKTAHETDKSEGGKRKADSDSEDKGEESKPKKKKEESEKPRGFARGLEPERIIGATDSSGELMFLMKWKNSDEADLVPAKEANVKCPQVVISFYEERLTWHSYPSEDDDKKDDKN
# Method in brief: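 Compounds pinned into a preassembled complex of HP1-beta and trimethyl-K9 histone H3(1-18) biotin peptide (50 nM each; PBS pH 7.4, 0.01% Tween-20). After 30 min, bead-based AlphaScreen detection followed.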
# [17] = Validation screen for small molecules that induce genotoxicity in human embryonic kidney (HEK293T) cells expressing luciferase-tagged ELG1 (AID 493106)
# Method in brief: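 In this validation screen, increased ELG1-luciferase signal flags compounds causing genetic stress. HEK293T reporter cells are treated 16 hr (37 °C, 5% CO2), developed with ONE-Glo for 30 min at room temperature, and imaged on a CCD-based reader.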
# [18] = Inducers of the Endoplasmic Reticulum Stress Response (ERSR) in human glioma: Validation (AID 504836)
# Method in brief: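 ERSR induction read as luciferase luminescence (Bright-Glo, 10 min at room temperature) in stably transfected human U87-MG glioma cells exposed to compounds for 16 h, using GRP78 as sensor.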
# [19] = target: Voltage-gated inwardly rectifying potassium channel KCNH2 (Homo sapiens) (UniProt Q12809); assay: qHTS Assay for Small Molecule Inhibitors of the Human hERG Channel Activity (AID 588834);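 also: potency is read from the fitted curve at half-maximal effect; lower thallium flux fluorescence means stronger hERG block; nearly all actives have a fitted effect of over 50% in size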
# Voltage-gated inwardly rectifying potassium channel KCNH2 (Homo sapiens), sequence (Q12809 whole entry, looked up): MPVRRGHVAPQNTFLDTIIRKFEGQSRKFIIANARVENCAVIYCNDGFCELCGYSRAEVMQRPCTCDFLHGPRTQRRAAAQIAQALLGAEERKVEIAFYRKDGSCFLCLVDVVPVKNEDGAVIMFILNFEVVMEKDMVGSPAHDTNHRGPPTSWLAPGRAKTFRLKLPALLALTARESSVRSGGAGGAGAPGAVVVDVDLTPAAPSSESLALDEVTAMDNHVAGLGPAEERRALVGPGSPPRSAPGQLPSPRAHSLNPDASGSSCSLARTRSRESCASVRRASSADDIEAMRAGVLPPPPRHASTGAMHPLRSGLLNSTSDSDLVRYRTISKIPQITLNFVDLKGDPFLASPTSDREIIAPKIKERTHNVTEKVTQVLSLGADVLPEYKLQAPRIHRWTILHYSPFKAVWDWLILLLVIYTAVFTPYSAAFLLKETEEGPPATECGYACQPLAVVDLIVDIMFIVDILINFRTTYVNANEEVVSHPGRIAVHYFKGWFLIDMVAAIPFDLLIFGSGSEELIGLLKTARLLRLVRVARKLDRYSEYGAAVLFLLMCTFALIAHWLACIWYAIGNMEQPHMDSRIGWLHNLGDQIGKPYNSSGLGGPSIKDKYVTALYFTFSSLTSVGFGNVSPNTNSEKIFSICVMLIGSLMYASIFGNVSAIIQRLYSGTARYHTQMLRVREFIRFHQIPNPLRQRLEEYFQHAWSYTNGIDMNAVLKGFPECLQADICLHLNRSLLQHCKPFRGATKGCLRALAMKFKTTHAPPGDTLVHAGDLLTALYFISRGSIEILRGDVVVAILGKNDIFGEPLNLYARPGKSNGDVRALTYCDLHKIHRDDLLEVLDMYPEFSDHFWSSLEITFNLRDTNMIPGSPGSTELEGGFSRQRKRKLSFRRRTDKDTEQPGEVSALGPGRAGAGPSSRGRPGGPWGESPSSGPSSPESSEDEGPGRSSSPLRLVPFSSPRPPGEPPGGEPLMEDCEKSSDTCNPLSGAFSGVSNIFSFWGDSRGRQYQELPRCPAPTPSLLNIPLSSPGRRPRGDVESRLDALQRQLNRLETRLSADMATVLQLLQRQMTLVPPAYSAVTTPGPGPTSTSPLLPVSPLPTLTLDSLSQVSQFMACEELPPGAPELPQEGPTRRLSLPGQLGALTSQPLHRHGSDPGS
# Method in brief: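 Step 1: BacMam hERG transduction of U2OS, 4 hrs RT. Step 2: overnight 37 °C, plate 2000 cells/well, 4 hr. Step 3: FluxOR load, compound 10 min, stimulate, read fluorescence.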
# [20] = qHTS for compounds that reverse cellular toxicity of Amyloid beta (A-beta) peptide in yeast: LOPAC Validation Assay (AID 720559)
# Method in brief: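 Medium dispensed, compounds pinned, A-beta yeast suspension added; plates held at 30 C for 48 hr; absorbance measured at 600 nm to gauge growth; values scaled between DMSO and FeCl3/clioquinol (equimolar) controls.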
# [21] = target: Glutathione peroxidase 1 (Homo sapiens) (UniProt P07203); assay: Primary qHTS Assay for Inhibitors of Recombinant Selenoprotein Glutathione Peroxidase 1 (GPX1) (AID 1845191); also: nearly all actives have a fitted effect of over 65% in size
# Glutathione peroxidase 1 (Homo sapiens), sequence (P07203 whole entry, looked up): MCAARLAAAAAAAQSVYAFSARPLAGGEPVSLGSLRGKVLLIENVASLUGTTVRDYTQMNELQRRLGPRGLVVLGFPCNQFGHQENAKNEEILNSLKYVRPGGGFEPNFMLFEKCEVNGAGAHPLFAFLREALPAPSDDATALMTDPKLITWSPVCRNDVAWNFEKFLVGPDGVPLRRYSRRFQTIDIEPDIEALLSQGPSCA
# Method in brief: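 NADPH consumption tracked by fluorescence at 340/450 nm between t=0 and t=15 min, room temperature. Final mix: 10 nM GPX1, 100 nM glutathione reductase, 1 mM GSH, 0.5 mM NADPH, 0.5 mM cumene hydroperoxide, 0.01% BSA; 30 min compound–enzyme preincubation.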
smiles,measurement,setting,value
S=C(S)N1CCCC1,Potency,[1],inactive
same,Potency,[2],3.98 µM (active)
same,Potency,[3],3.98 µM (active)
same,outcome,[4],inactive
same,Potency,[5],2.82 µM (active)
same,Potency,[6],2.82 µM (active)
same,Potency,[7],3.16 µM (active)
same,Potency,[8],7.94 µM (active)
same,Potency,[9],11.2 µM (active)
same,Potency,[10],2.51 µM (active)
same,Potency,[11],2.61 µM (active)
same,Potency,[12],2.93 µM (active)
same,Potency,[13],4.65 µM (active)
same,Potency,[14],5.86 µM (active)
same,Potency,[15],inactive
same,Potency,[16],44.7 µM (active)
same,outcome,[17],inactive
same,outcome,[18],inactive
same,Potency,[19],3.55 µM (active)
same,outcome,[20],inactive
O=C(O)c1ccnc2cc(C(OCCN3CCC(F)(F)CC3)c3ccccc3Cl)[nH]c12 (stereo unspecified),Potency,[21],inactive
